PubChem BioAssay (EPA / NIEHS)
Active and inactive are the calls of the source. How the source made its calls: active means hit-call score of the fitted dose curve at least 0.9, where 1 is the maximum; inactive means score below 0.9.

Legend:
Details in all cases: actives raise or lower the signal
[1] = CEETOX_H295R_OHPREG_noMTC: CeeTox H295R High-throughput Steroidogenesis Assay for OH-Pregnenolone (OHPREG), maximum tolerated concentration (MTC) filtered results only (AID 2283912)
Procedure, shortened: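 Medium 17alpha-hydroxypregnenolone quantified by reverse-phase HPLC-MS/MS after 48 h chemical exposure of forskolin-prestimulated (10 uM, 48 h) H295R, 0.1% DMSO final. Fitting bidirectional relative to DMSO; no maximum-tolerated-concentration filtering applied.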

[2] = CEETOX_H295R_OHPROG_noMTC: CeeTox H295R High-throughput Steroidogenesis Assay for OH-Progesterone (OHPROG), maximum tolerated concentration (MTC) filtered results only (AID 2283914)
Procedure, shortened: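 After 48 h forskolin (10 uM) prestimulation, H295R adrenal cells received test chemical in 0.1% DMSO for 48 h. Medium 17alpha-hydroxyprogesterone was MTBE-extracted and measured by HPLC-MS/MS; gain or loss relative to DMSO, no MTT-based MTC filtering.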

[3] = CEETOX_H295R_CORTISOL_noMTC: CeeTox H295R High-throughput Steroidogenesis Assay for Cortisol, maximum tolerated concentration (MTC) filtered results only (AID 2283916)
Procedure, shortened: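 Cortisol secretion measured by LC-MS/MS after 48 h chemical treatment (final 0.1% DMSO) of forskolin-primed (10 uM, 48 h) H295R cells; gain or loss fitted relative to DMSO, without maximum-tolerated-concentration filtering.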

[4] = CEETOX_H295R_CORTIC_noMTC: CeeTox H295R High-throughput Steroidogenesis Assay for Corticosterone (CORTIC), maximum tolerated concentration (MTC) filtered results only (AID 2283917)
Procedure, shortened: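 Human adrenal H295R cells were prestimulated 48 h with 10 uM forskolin, then exposed 48 h to chemical in 0.1% DMSO. Medium corticosterone was MTBE-extracted and quantified by HPLC-MS/MS; bidirectional fits versus DMSO, concentrations not MTC-filtered.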

[5] = CEETOX_H295R_DOC_noMTC: CeeTox H295R High-throughput Steroidogenesis Assay for DOC, maximum tolerated concentration (MTC) filtered results only (AID 2283918)
Procedure, shortened: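 11-Deoxycorticosterone secreted by human adrenal H295R cells quantified by HPLC-MS/MS after 48 h chemical exposure (0.1% DMSO), following 48 h 10 uM forskolin prestimulation. Concentrations not filtered by MTT-derived MTC; bidirectional fitting.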

[6] = CEETOX_H295R_ESTRADIOL_noMTC: CeeTox H295R High-throughput Steroidogenesis Assay for Estradiol, maximum tolerated concentration (MTC) filtered results only (AID 2283919)
Procedure, shortened: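 Readout: dansyl-derivatized estradiol quantified by LC-MS/MS in medium from H295R cells dosed 48 h (0.1% DMSO) following 48 h forskolin (10 uM) prestimulation. Gain or loss of signal fitted against DMSO; no MTC filtering applied.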

[7] = CEETOX_H295R_PROG_noMTC: CeeTox H295R High-throughput Steroidogenesis Assay for Progesterone (PROG), maximum tolerated concentration (MTC) filtered results only (AID 2283920)
Procedure, shortened: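 Progesterone secreted into medium was measured by HPLC-MS/MS after MTBE extraction, following 48 h chemical exposure (0.1% DMSO) of forskolin-prestimulated (10 uM, 48 h) H295R adrenal cells. Gain or loss fitted against DMSO; no MTC filtering.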

[8] = CEETOX_H295R_ESTRONE_noMTC: CeeTox H295R High-throughput Steroidogenesis Assay for Estrone, maximum tolerated concentration (MTC) filtered results only (AID 2283921)
Procedure, shortened: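 Estrone in spent medium, quantified by tandem MS following dansyl chloride derivatization, after 48 h chemical exposure (0.1% DMSO) of forskolin-prestimulated (10 uM, 48 h) H295R cells; concentrations not MTC-filtered, bidirectional fit against DMSO.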

[9] = CEETOX_H295R_ANDR_noMTC: CeeTox H295R High-throughput Steroidogenesis Assay for Androstenedione (ANDR), maximum tolerated concentration (MTC) filtered results only (AID 2283915)
Procedure, shortened: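 Androstenedione secreted into medium was measured by LC-MS/MS after MTBE extraction. Human adrenal H295R cells received 10 uM forskolin for 48 h before 48 h chemical exposure (0.1% DMSO). Gain or loss fitted against DMSO, including concentrations above the MTT-derived MTC.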

[10] = CEETOX_H295R_TESTO_noMTC: CeeTox H295R High-throughput Steroidogenesis Assay for Testosterone (TESTO), maximum tolerated concentration (MTC) filtered results only (AID 2283924)
Procedure, shortened: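 Medium testosterone, measured by HPLC-MS/MS after liquid-liquid extraction, was fitted in both directions relative to DMSO without MTC filtering. Adrenal H295R cells received 48 h chemical exposure (0.1% DMSO final) after 48 h forskolin (10 uM) prestimulation; viability by MTT.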

Measured: AC50

c1ccc2cc3ccccc3cc2c1
inactive: [1] | [2] | [3] | [4] | [5] | [6] | [7] | [8]

Cc1nc(-c2ccccn2)ncc1C(=O)Nn1cc(C)c2cc(F)ccc21
active: [1] 4.1 µM | [2] 8.28 µM | [9] 22.5 µM | [3] 12.7 µM | [4] 9.57 µM | [5] 5.19 µM | [7] 3.34 µM | [10] 11.5 µM
inactive: [6] | [8]

O=S(=O)(O)c1ccc(N=Nc2c(O)ccc3cc(S(=O)(=O)O)ccc23)cc1
inactive: [1] | [2] | [3] | [4] | [5] | [7]
